Measurements as given in PubChem BioAssay (Tox21).
Several values for one entry are separate records, joined by “and”; a condition that tells them apart may be missing. Identical values can stand only once. Records with an inconclusive call do not appear. Activity calls are given as the source filed them. Unless noted, the call rests on the fitted dose curve; in most records, active means well fitted curve in the direction sought with a large enough effect in the repeat runs; inconclusive means weak or mixed curves; inactive means no such curve, though single readings can be large; an effect the other way counts as inactive or inconclusive.

Key:
[1] = A CellTox Green Cytotoxicity Assay to monitor cytotoxicity in HEK293 cells - 32 hour (AID 1224881); further: nearly all actives have a fitted effect of over 40% in size; further: potency means the concentration at half of the fitted maximal effect
Procedure, shortened: (§1)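 Cytotoxicity was tracked continuously in HEK293 cells by a DNA-binding dye excluded from viable cells. Compounds were transferred in DMSO 5 h after seeding; fluorescence was recorded at intervals up to 40 h.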

[2] = A CellTox Green Cytotoxicity Assay to monitor cytotoxicity in HepG2 cells - 32 hour (AID 1224883); further: nearly all actives have a fitted effect of over 50% in size; further: potency means the concentration at half of the fitted maximal effect
Procedure, shortened: (§2)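 Real-time, homogeneous cytotoxicity readout: dead-cell DNA staining by CellTox Green in HepG2 monolayers, fluorescence measured at timed intervals up to 40 h of continuous compound exposure.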

[3] = A CellTox Green Cytotoxicity Assay to monitor cytotoxicity in HEK293 cells - 8 hour (AID 1224884); further: nearly all actives have a fitted effect of over 35% in size; further: potency means the concentration at half of the fitted maximal effect
Procedure, shortened: as §1

[4] = qHTS RealTime-Glo MT Cell Viability Assay in HepG2 cells - 16 hour (AID 1224885); further: nearly all actives have a fitted effect of over 50% in size; further: potency means the concentration at half of the fitted maximal effect
Procedure, shortened: (§3)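 Compound treatment began 5 h after plating HepG2 cells (600/well) with NanoLuc luciferase and prosubstrate. Plates stayed at 37 C for 40 h; luminescence was captured at six time points, 0 h through 40 h.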

[5] = qHTS RealTime-Glo MT Cell Viability Assay in HEK293 cells - 24 hour (AID 1224886); further: nearly all actives have a fitted effect of over 50% in size; further: potency means the concentration at half of the fitted maximal effect
Procedure, shortened: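 Quantitative high-throughput screen of the Tox21 10K library in HEK293: cells and RealTime-Glo reagents plated together, compound added at 5 h, luminescence monitored through 40 h at 37 C.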

[6] = qHTS RealTime-Glo MT Cell Viability Assay in HEK293 cells - 8 hour (AID 1224887); further: top concentration of the series differs between compounds; nearly all actives have a fitted effect of over 50% in size
Procedure, shortened: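 Nonlytic bioluminescent viability monitoring. HEK293 at 600 cells/well with reagent; 5 h settle; compound transfer by pintool; plates held at 37 C and read at set time points.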

[7] = A CellTox Green Cytotoxicity Assay to monitor cytotoxicity in HEK293 cells - 16 hour (AID 1224888); further: nearly all actives have a fitted effect of over 35% in size
Procedure, shortened: as §1

[8] = qHTS RealTime-Glo MT Cell Viability Assay in HepG2 cells - 0 hour (AID 1224889); further: nearly all actives have a fitted effect of over 50% in size
Procedure, shortened: as §3

[9] = A CellTox Green Cytotoxicity Assay to monitor cytotoxicity in HepG2 cells - 8 hour (AID 1224890); further: nearly all actives have a fitted effect of over 45% in size; further: potency means the concentration at half of the fitted maximal effect
Procedure, shortened: as §2

[10] = qHTS assay to identify small molecule antagonists of the estrogen receptor alpha (ER-alpha) signaling pathway using the BG1 cell line in the presence of 0.1 nM 17-beta-estradiol - cell viability counter screen (AID 1259241); further: nearly all actives have a fitted effect of over 40% in size
Procedure, shortened: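 Following 5 days in phenol red-free medium with charcoal-stripped serum, VM7Luc4E2 cells received test compounds alongside 0.1 nM 17beta-estradiol (final) at 37C for 22 hr. Live cells were then quantified via protease-substrate fluorescence.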

[11] = qHTS assay to identify small molecule antagonists of the androgen receptor (AR) signaling pathway using the MDA cell line in the presence of 0.5 nM R1881 - cell viability counter screen (AID 1259242); further: nearly all actives have a fitted effect of over 45% in size
Procedure, shortened: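 Cytotoxicity toward MDA-kb2 cells is measured by CellTiter-Fluor live-cell protease fluorescence after 16 hr compound exposure at 37C in the presence of 0.5 nM R1881 stimulator.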

[12] = biological target: Estrogen receptor (Homo sapiens) (UniProt P03372); test: qHTS assay to identify small molecule antagonists of the estrogen receptor alpha (ER-alpha) signaling pathway using the BG1 cell line in the presence of 0.1 nM 17-beta-estradiol (AID 1259244); further: nearly all actives have a fitted effect of over 50% in size
Sequence of Estrogen receptor (Homo sapiens) (P03372 whole entry, looked up): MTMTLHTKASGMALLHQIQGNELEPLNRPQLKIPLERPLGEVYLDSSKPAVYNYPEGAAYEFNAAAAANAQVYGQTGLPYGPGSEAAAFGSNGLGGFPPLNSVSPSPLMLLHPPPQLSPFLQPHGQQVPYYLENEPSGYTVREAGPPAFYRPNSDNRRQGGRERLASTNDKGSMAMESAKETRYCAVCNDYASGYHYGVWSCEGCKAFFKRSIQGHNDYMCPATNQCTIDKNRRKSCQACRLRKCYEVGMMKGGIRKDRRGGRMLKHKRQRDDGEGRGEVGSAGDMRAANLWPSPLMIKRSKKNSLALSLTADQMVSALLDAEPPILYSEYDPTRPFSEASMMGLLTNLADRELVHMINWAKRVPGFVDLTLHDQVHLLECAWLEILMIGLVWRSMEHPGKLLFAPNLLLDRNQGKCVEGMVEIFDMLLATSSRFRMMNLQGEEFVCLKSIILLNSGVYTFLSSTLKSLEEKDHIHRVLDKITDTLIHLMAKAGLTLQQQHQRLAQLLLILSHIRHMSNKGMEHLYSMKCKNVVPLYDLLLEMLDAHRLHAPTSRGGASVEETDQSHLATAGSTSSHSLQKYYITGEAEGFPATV
Procedure, shortened: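 After 5 days in hormone-depleted medium (charcoal-stripped serum, no phenol red), VM7Luc4E2 cells were seeded, incubated 24 h, then co-treated with compound and 0.1 nM (final) estradiol for 22 h before luminescence detection.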

[13] = qHTS assay to identify small molecule HDAC inhibitors (AID 1259364); further: top concentration of the series differs between compounds; nearly all actives have a fitted effect of over 45% in size
Procedure, shortened: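 Homogeneous cell-based luminescent assay of endogenous class I/II HDAC activity; HCT-116 cells, 2 h compound exposure, 30 min HDAC-Glo development at RT.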

[14] = qHTS assay to identify small molecule HDAC inhibitors - cell viability counter screen (AID 1259365)
Procedure, shortened: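 HCT-116 wild-type, overnight attachment; 2hr drug exposure, 37C; CellTiter-Glo luminescent ATP readout after 30min RT.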

[15] = qHTS assay to identify small molecule agonists of the sonic hedgehog signaling (Shh) pathway - cell viability counter screen (AID 1259366); further: nearly all actives have a fitted effect of over 50% in size; further: potency means the concentration at half of the fitted maximal effect
Procedure, shortened: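 Compounds in DMSO were pin-transferred onto 3T3 Gli1-Luc cells that had settled 4hr; plates then stood 24hr at 37C and 5% CO2. One hour before the end, CellTiter-Fluor was added and fluorescence recorded.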

[16] = qHTS assay to identify small molecule antagonists of the sonic hedgehog signaling (Shh) pathway - cell viability counter screen (AID 1259367); further: nearly all actives have a fitted effect of over 55% in size
Procedure, shortened: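 NIH/3T3-derived Gli1-Luc reporter cells (2,000 per well) rested 4 hr at 37 C, then received DMSO compounds plus conditioned medium. After 23 hr of treatment, CellTiter-Fluor was added for 1 hr at 37C and fluorescence read.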

[17] = qHTS assay to identify small molecule agonists of the sonic hedgehog signaling (Shh) pathway (AID 1259368; calls by dose curve;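 further: NIH/3T3-derived 3T3Gli1-Luc cells carrying a stable Gli1-driven firefly luciferase reporter; series mostly up to about 92 µM; nearly all actives have a fitted effect of over 15% in size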)
Procedure, shortened: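 Steps: seed 3T3 Gli1-Luc cells, incubate 4 hr at 37 C, pin-transfer compounds in DMSO alongside a positive control, incubate 24 hr, add luciferase detection reagent, wait 30 min at room temperature, read luminescence.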

[18] = A CellTox Green Cytotoxicity Assay to monitor cytotoxicity in HepG2 cells - 0 hour (AID 1224882); further: nearly all actives have a fitted effect of over 35% in size
Procedure, shortened: as §2

[19] = biological target: Androgen receptor (Homo sapiens) (UniProt P10275); test: qHTS assay to identify small molecule antagonists of the androgen receptor (AR) signaling pathway using the MDA cell line in the presence of 0.5 nM R1881 (AID 1259243); further: nearly all actives have a fitted effect of over 50% in size
Sequence of Androgen receptor (Homo sapiens) (P10275 whole entry, looked up): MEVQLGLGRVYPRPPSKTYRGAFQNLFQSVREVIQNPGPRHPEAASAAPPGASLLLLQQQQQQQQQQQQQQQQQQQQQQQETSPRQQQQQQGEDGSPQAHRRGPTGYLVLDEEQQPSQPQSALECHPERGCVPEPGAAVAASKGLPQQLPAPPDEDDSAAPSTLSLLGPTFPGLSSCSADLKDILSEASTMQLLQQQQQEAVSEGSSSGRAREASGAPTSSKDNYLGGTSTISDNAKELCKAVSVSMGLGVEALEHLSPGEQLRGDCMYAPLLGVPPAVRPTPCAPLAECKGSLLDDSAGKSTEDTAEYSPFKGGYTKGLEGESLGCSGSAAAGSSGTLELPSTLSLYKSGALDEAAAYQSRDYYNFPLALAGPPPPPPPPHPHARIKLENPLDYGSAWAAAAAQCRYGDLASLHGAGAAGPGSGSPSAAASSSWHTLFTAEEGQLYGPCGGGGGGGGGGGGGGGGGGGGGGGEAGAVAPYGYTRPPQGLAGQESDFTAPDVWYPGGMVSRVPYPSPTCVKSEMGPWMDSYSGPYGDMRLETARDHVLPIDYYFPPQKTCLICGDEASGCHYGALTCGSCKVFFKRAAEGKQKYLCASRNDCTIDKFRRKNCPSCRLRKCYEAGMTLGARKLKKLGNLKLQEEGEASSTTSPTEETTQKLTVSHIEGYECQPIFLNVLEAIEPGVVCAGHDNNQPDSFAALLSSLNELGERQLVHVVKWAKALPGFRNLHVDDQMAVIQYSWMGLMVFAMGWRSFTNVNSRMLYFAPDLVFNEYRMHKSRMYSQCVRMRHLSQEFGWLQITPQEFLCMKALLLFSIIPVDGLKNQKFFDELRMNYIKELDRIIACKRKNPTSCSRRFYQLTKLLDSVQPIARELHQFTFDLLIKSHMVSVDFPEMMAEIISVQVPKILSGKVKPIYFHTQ
Procedure, shortened: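 Steps: seed MDA-kb2 cells, incubate 5 hr at 37C; pin-transfer compounds in DMSO; add R1881 to 0.5 nM final; incubate 16 hr; add ONE-Glo, wait 30 min at room temperature; read luminescence.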

[20] = qHTS assay to identify small molecule phospholipidosis (PLD) inducers (AID 1259344; active means well fitted curve in the direction sought with a large enough effect; an effect the other way counts as inactive or inconclusive)
Procedure, shortened: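 HepG2 cells on collagen I, attached 4 h at 37 C, were co-treated with compound and LipidTOX Red dye for 24 h at 37 C, then fixed with paraformaldehyde plus Hoechst 33342 and imaged by high-content microscopy for phospholipid accumulation.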

Measured: Potency

CCCCCCCCCCCCN(C)C
not listed: [18] | [19] | [20]
inactive: all other assays above

O=[N+]([O-])/C=C/c1ccccc1
inactive: [18] | [3] | [7] | [8] | [10] | [13]
active: [2] 17.7 µM | [4] 49.8 µM and 21.9 µM | [5] 6.27 µM and 13.8 µM | [15] 5.54 µM and 10.9 µM

O=[N+]([O-])c1cc(Cl)c(Cl)cc1Cl
not listed: [1] | [17] | [18] | [19] | [20]
inactive: all other assays above

C=CCSSCC=C
active: [3] 54.9 µM
not listed: [12] | [18] | [19] | [20]
inactive: all other assays above

CCOC(C(=O)OCCN(C)C)(c1ccccc1)c1ccccc1
not listed: [12] | [16] | [18] | [19] | [20]
inactive: all other assays above

CCOP(=S)(OCC)Oc1ccc(S(C)=O)cc1 (stereo unspecified)
not listed: [8] | [18] | [19] | [20]
inactive: all other assays above

C1CCNCC1
not listed: [18] | [19] | [20]
inactive: all other assays above

O=C(CCl)CCl
active: [2] 22.7 µM | [5] 18 µM and 19.5 µM
not listed: [1] | [6] | [11] | [15] | [18] | [19] | [20]
inactive: all other assays above

CN(C)N
not listed: [1] | [2] | [3] | [7] | [12] | [17] | [20]
inactive: all other assays above

CCCC[P+](CC)(CCCC)CCCC (tested in a mixture with another compound)
not listed: [1] | [5] | [7] | [12] | [15] | [19] | [20]
inactive: all other assays above

CC(=O)OC(c1ccccc1)C(Cl)(Cl)Cl (stereo unspecified)
active: [1] 19.5 µM | [2] 24.5 µM | [3] 19.5 µM | [9] 24.5 µM
not listed: [7] | [13] | [18] | [19] | [20]
inactive: all other assays above

OC[P+](CO)(CO)CO
not listed: [12] | [18] | [19] | [20]
inactive: all other assays above

CCCC[N+]1(C)[C@@H]2CC(OC(=O)[C@H](CO)c3ccccc3)C[C@H]1[C@@H]1O[C@@H]12 (stereo partly specified)
not listed: [6] | [18] | [19]
inactive: all other assays above

CCC(=O)O[C@@H]1C=C2CCC3C(CCC4(C)C3CC[C@@H]4OC(=O)CC)C2CC1 (stereo partly specified)
not listed: [1] | [6] | [9] | [20]
inactive: all other assays above

CCCCCCCCP(=O)(O)O
not listed: [12] | [18] | [19] | [20]
inactive: all other assays above

CC(C)(c1ccccc1)c1cc(-n2nc3ccccc3n2)c(O)c(C(C)(C)c2ccccc2)c1
not listed: [6] | [18] | [19] | [20]
inactive: all other assays above
